Hit rate of the full screen: of about 5,500 compounds, about 2,000 (36%) were called active. Not shown: some 18% with an inconclusive outcome. Rule as the data show it: active = normalized growth mostly below about 0.91 (no sharp cut-off); inconclusive = no clear call, values can overlap the other calls; inactive = mostly above about 0.92. The list shows a part of the results.
Test: chemical genetic growth profiling, strain panel (AID 1159580);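 also: tested at 20 µM; growth read once vehicle control cultures reached saturation at 30 °C; 1 = growth at the plate median or of vehicle wells; lower values mean less growth of the strain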
Settings: S. cerevisiae deletion strains, growth OD
[1] = locus YAL040C, strain CLN3, stronger effect = lower value
[2] = locus YER002W, strain NOP16, stronger effect = lower value
[3] = locus YGR078C, strain PAC10, stronger effect = lower value
[4] = locus YNL175C, strain NOP13, stronger effect = lower value
[5] = locus YNL197C, strain WHI3, stronger effect = lower value
[6] = locus YNL224C, strain SQS1, stronger effect = lower value
[7] = locus YOR083W, strain WHI5 (second series), stronger effect = lower value
[8] = locus YPL241C, strain CIN2, stronger effect = lower value

Measured: normalized growth

CC(N)=O
inactive: [1] 0.973 | [2] 0.992 | [3] 1 | locus YGR229C, strain SMI1, stronger effect = lower value 1.01 | locus YJR075W, strain HOC1, stronger effect = lower value 0.991 | locus YNL128W, strain TEP1, stronger effect = lower value 0.997 | [4] 0.992 | [5] 1 | [6] 1.04 | [7] 1 | [8] 0.975

NC(=O)C(=O)O
inactive: locus YAL013W, strain DEP1, stronger effect = lower value 1.01 | [1] 1 | locus YCL061C, strain MRC1 (second series), stronger effect = lower value 1 | locus YDR150W, strain NUM1, stronger effect = lower value 1 | locus YDR363W, strain ESC2, stronger effect = lower value 1.02 | [2] 0.999 | [3] 0.994 | locus YMR307W, strain GAS1, stronger effect = lower value 1 | [4] 1.01 | [5] 1 | [6] 1.01 | [7] 1.02 | locus YPL055C, strain LGE1, stronger effect = lower value 1.01 | [8] 0.997
